# Compound activity: PubChem BioAssay, Broad Institute
# This excerpt belongs to a sample that is enriched for hits.
# YB-1 expr inh – YB-1 expression inhibition | AID 434959 | delta delta Cp (YB-1 minus CDIP) (test concentration not listed) | hit rate 0.37% among 30,000 | U2OS, qRT-PCR YB-1 vs CDIP delta delta Cp, 16 h; hits give high values; zero = DMSO, each unit about twofold;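 active means delta delta Cp rounded down to an integer at or above 3, about 3 SD of DMSO wells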;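 further: higher means less YB-1 transcript or more CDIP transcript relative to DMSO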
# Numbers without * were called inactive.
SMILES,YB-1 expr inh
C[C@H]1CC[C@@H]2[C@@H](C)[C@H]3[C@H](C[C@H]4[C@@H]5CC=C6CC(O[C@@H]7O[C@H](CO)[C@@H](O)[C@H](O[C@@H]8O[C@H](CO)[C@@H](O)[C@H](O)[C@H]8O)[C@@H]7O[C@@H]7O[C@@H](C)[C@H](O)[C@@H](O)[C@H]7O)CC[C@]6(C)[C@H]5CC[C@]34C)N2C1 (some centres undefined),-0.8
COc1ccc2c(c1OC)C(=O)O[C@H]2[C@H]1c2cc3c(cc2CCN1C)OCO3,6.4*
CCN1C[C@]2(COC)CC[C@H](O)[C@]34C1[C@H](C[C@H]23)[C@@]1(O)C[C@H](OC)[C@H]2C[C@@H]4[C@@H]1[C@H]2OC(C)=O,-0.24
COc1ccc2c(c1OC)CN1CCc3cc4c(cc3C1C2)OCO4 (centres undefined),-0.29
c1cncc(C2Nc3ccccc3-n3cccc32)c1 (centres undefined),-0.3
C[C@@H]1C(=O)O[C@H]2[C@H]1CC[C@@]1(C)C=CC(=O)[C@@]3(C)O[C@@]213,4*
